Data on eight compounds can be found in PubChem BioAssay (Tox21).

SMILES strings stand for the structures. A number with no mark means an inactive call. Results filed as inconclusive are left out. The source made the active and inactive calls. Unless noted, calls follow the shape of the dose curve; as a rule, active = well fitted curve in the direction sought with a large enough effect in the repeat runs; inconclusive = weak or mixed curves; inactive = no such curve, though single readings can be large; an effect the other way counts as inactive or inconclusive.

Assay [1] is described as follows: A CellTox Green Cytotoxicity Assay to monitor cytotoxicity in HEK293 cells - 8 hour (AID 1224884). Also: nearly all actives have a fitted effect of over 35% in size. Also: potency is read from the fitted curve at half-maximal effect. The method, boiled down:
(§1)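 Homogeneous no-lysis format: HEK293 cell suspension mixed with CellTox Green reagent, seeded, incubated 5 h at 37 C/5% CO2, then dosed by pintool with compound in DMSO.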

Assay [2] in a line: qHTS RealTime-Glo MT Cell Viability Assay in HepG2 cells - 16 hour (AID 1224885). Also: nearly all actives have a fitted effect of over 50% in size. Also: potency is read from the fitted curve at half-maximal effect. The method, boiled down: (§2)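 Tox21 10K library screened in qHTS format on HepG2 cells carrying RealTime-Glo reagents. Compounds were added after a 5 h preincubation, and the luminescent signal from continuous culture was measured repeatedly during 40 h treatment.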
(In general: qHTS replaces the single test concentration by a dilution series.)

Assay [3] in a line: qHTS RealTime-Glo MT Cell Viability Assay in HEK293 cells - 8 hour (AID 1224887). Also: nearly all actives have a fitted effect of over 50% in size. Also: potency is read from the fitted curve at half-maximal effect. The method, boiled down: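 Measured as luminescence from the same continuously cultured HEK293 wells at successive time points (0, 8, 16, 24, 32, 40 h) after compound addition. Reagent present from seeding; dosing at 5 h; incubation 37 C.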
Assay [4] is described as follows: A CellTox Green Cytotoxicity Assay to monitor cytotoxicity in HEK293 cells - 16 hour (AID 1224888). Also: nearly all actives have a fitted effect of over 35% in size. Also: potency is read from the fitted curve at half-maximal effect. The method, boiled down: as §1
Assay [5] can be described thus: qHTS RealTime-Glo MT Cell Viability Assay in HepG2 cells - 0 hour (AID 1224889). Also: nearly all actives have a fitted effect of over 50% in size. Also: potency is read from the fitted curve at half-maximal effect. The method, boiled down:
as §2

A short description of assay [6]: A CellTox Green Cytotoxicity Assay to monitor cytotoxicity in HepG2 cells - 8 hour (AID 1224890). Also: nearly all actives have a fitted effect of over 45% in size. The method, boiled down:
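Fluorescent DNA-binding dye, 600 HepG2 cells/well, 5 h preincubation then compound in DMSO; same plates read at 0–40 h, 37 C.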

Assay [7] can be described thus: qHTS assay to identify small molecule antagonists of the estrogen receptor alpha (ER-alpha) signaling pathway using the BG1 cell line in the presence of 0.1 nM 17-beta-estradiol - cell viability counter screen (AID 1259241). Also: nearly all actives have a fitted effect of over 40% in size. Also: potency is read from the fitted curve at half-maximal effect. The method, boiled down: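 Viability in VM7Luc4E2 cells after 22 hr compound exposure under 0.1 nM 17beta-estradiol stimulation, by CellTiter-Fluor.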

A short description of assay [8]: qHTS assay to identify small molecule antagonists of the androgen receptor (AR) signaling pathway using the MDA cell line in the presence of 0.5 nM R1881 - cell viability counter screen (AID 1259242). Also: nearly all actives have a fitted effect of over 45% in size. Also: potency is read from the fitted curve at half-maximal effect. The method, boiled down: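 Human breast carcinoma MDA-kb2 cells, cultured without CO2, receive compounds alongside 0.5 nM (final) R1881 agonist. After 16 hr at 37C, viability is taken as live-cell protease signal.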

A short description of assay [9]: qHTS assay to identify small molecule HDAC inhibitors (AID 1259364). Also: potency is read from the fitted curve at half-maximal effect.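 Also: wild-type HCT-116 cells with endogenous class I/II HDAC activity; nearly all actives have a fitted effect of over 45% in size.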 The method, boiled down:
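After a 2 hr compound incubation (37C, 5% CO2), HCT-116 cells seeded at 1,500/well the day before received HDAC-Glo reagent; signal read as luminescence after 30 min at room temperature.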

Assay [10] can be described thus: qHTS assay to identify small molecule HDAC inhibitors - cell viability counter screen (AID 1259365). Also: series mostly up to about 92 µM; nearly all actives have a fitted effect of over 50% in size. The method, boiled down:
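Cytotoxicity was gauged in wild-type HCT-116 cells after a brief 2hr treatment with DMSO-dissolved compounds at 37C and 5% CO2, using CellTiter-Glo luminescence developed for 30min at room temperature.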

A short description of assay [11]: qHTS assay to identify small molecule agonists of the sonic hedgehog signaling (Shh) pathway - cell viability counter screen (AID 1259366). Also: nearly all actives have a fitted effect of over 50% in size. Also: potency is read from the fitted curve at half-maximal effect. The method, boiled down:
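Stable Gli1-Luc NIH/3T3 clone, 2,000 cells/well. Compound exposure 24hr at 37C. Read-out: CellTiter-Fluor fluorescence.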

Assay [12] is described as follows: qHTS assay to identify small molecule antagonists of the sonic hedgehog signaling (Shh) pathway - cell viability counter screen (AID 1259367). Also: nearly all actives have a fitted effect of over 55% in size. Also: potency is read from the fitted curve at half-maximal effect. The method, boiled down:
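Cytotoxicity was assessed in parallel with Shh reporter activity by measuring live-cell protease fluorescence (CellTiter-Fluor) in NIH/3T3 cells stably carrying Gli1-Luc, treated with compound under conditioned medium stimulation for 23 hr plus 1 hr reagent incubation.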

Assay [13] can be described thus: qHTS assay to identify small molecule agonists of the sonic hedgehog signaling (Shh) pathway (AID 1259368; calls by dose curve;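 also: NIH/3T3-derived 3T3Gli1-Luc cells carrying a stable Gli1-driven firefly luciferase reporter; series mostly up to about 92 µM; nearly all actives have a fitted effect of over 15% in size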). The method, boiled down:
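Stable NIH/3T3 Gli1-Luc reporter clone; 24 hr cpd exposure after a 4 hr settling period; luminescence endpoint.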

Assay [14] addresses Estrogen receptor beta (Homo sapiens) (UniProt Q92731). Briefly: qHTS assay to identify small molecule agonists of the estrogen receptor beta (ER-beta) signaling pathway (AID 1259377; active = well fitted activation curve with a large enough effect in the signal ratio in the repeat runs, not every such curve was filed as active; the % refers to the signal ratio). The method, boiled down: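 Measured by fluorescence intensity from a B/G FRET beta-lactamase substrate (2 h, room temperature) in ER-beta-UAS-bla HEK293T cells treated with DMSO-dissolved compounds for 16 hr at 37C and 5% CO2.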

Assay [15] shares this target. Briefly: qHTS assay to identify small molecule antagonists of the estrogen receptor beta (ER-beta) signaling pathway (AID 1259378; active = well fitted inhibition curve with a large enough effect in the signal ratio in the repeat runs, not every such curve was filed as active; the % refers to the signal ratio). The method, boiled down: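 ER-beta-UAS-bla HEK293T (GripTite) cells in 2% charcoal-stripped FBS medium were preincubated 6 hr at 37C, dosed with compound, then stimulated with 1 nM E2 (final) for 16 hr; beta-lactamase reporter read by B/G FRET fluorescence after 2 hr substrate loading.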

Assay [16] in a line: qHTS RealTime-Glo MT Cell Viability Assay in HEK293 cells - 24 hour (AID 1224886). The method, boiled down: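 Luminescence generated by NanoLuc from substrate produced by living HEK293 cells served as the viability signal. Each value reflects the reading at its stated time point during continuous 40 h compound exposure at 37 C.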
The target in assay [17] is Androgen receptor (Homo sapiens) (UniProt P10275). Briefly: qHTS assay to identify small molecule antagonists of the androgen receptor (AR) signaling pathway using the MDA cell line in the presence of 0.5 nM R1881 (AID 1259243). Also: nearly all actives have a fitted effect of over 50% in size. Also: potency is read from the fitted curve at half-maximal effect. The method, boiled down:
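Cells: MDA-kb2 (MMTV-luc). Stimulus: 0.5 nM R1881. Time: 16 hr, 37C, no CO2. Detection: ONE-Glo luminescence after 30 min at RT.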

Assay [18] has as its target Estrogen receptor (Homo sapiens) (UniProt P03372). In words: qHTS assay to identify small molecule antagonists of the estrogen receptor alpha (ER-alpha) signaling pathway using the BG1 cell line in the presence of 0.1 nM 17-beta-estradiol (AID 1259244). Also: nearly all actives have a fitted effect of over 50% in size. Also: potency is read from the fitted curve at half-maximal effect. The method, boiled down:
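Seeding of stripped-serum-adapted VM7Luc4E2 cells, 24 h attachment, compound transfer, then 0.1 nM final 17beta-estradiol; after 22 h incubation, ONE-Glo reagent and luminescence reading.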

Assay [19] is described as follows: qHTS assay to identify small molecule antagonists of the sonic hedgehog signaling (Shh) pathway (AID 1259369; calls by dose curve; also: nearly all actives have a fitted effect of over 45% in size; also: potency is read from the fitted curve at half-maximal effect). The method, boiled down: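 Gli1 transcriptional reporter (firefly Luc) in NIH/3T3 background, conditioned-medium activated. 24hr exposure, luminescence endpoint.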
Assay [20] in a line: qHTS assay to identify small molecule phospholipidosis (PLD) inducers (AID 1259344; active = well fitted curve in the direction sought with a large enough effect; an effect the other way counts as inactive or inconclusive). The method, boiled down: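 Cells (HepG2, 900 per well) attach for 4 h, receive LipidTOX Red and compound together, incubate 24 h at 37 C, are fixed 30 min with paraformaldehyde/Hoechst, then imaged at one site per well.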
% is scaled to controls: 0 for no effect and ±100 for the full control effect.

Estrogen receptor beta (Homo sapiens), sequence (Q92731 whole entry, looked up): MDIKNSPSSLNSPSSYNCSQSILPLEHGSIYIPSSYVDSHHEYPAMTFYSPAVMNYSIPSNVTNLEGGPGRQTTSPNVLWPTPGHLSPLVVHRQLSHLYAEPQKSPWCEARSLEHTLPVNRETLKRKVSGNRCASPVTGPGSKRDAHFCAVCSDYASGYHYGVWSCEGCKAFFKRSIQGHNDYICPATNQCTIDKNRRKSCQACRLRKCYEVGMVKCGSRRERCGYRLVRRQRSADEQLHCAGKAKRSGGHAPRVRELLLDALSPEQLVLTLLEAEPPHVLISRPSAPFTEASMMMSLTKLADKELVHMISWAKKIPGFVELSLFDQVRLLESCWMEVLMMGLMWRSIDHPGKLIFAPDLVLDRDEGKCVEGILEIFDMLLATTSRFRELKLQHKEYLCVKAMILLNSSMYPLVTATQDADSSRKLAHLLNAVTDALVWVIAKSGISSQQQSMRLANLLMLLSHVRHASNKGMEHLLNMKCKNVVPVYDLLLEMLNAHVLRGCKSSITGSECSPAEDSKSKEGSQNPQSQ
Estrogen receptor (Homo sapiens), sequence (P03372 whole entry, looked up): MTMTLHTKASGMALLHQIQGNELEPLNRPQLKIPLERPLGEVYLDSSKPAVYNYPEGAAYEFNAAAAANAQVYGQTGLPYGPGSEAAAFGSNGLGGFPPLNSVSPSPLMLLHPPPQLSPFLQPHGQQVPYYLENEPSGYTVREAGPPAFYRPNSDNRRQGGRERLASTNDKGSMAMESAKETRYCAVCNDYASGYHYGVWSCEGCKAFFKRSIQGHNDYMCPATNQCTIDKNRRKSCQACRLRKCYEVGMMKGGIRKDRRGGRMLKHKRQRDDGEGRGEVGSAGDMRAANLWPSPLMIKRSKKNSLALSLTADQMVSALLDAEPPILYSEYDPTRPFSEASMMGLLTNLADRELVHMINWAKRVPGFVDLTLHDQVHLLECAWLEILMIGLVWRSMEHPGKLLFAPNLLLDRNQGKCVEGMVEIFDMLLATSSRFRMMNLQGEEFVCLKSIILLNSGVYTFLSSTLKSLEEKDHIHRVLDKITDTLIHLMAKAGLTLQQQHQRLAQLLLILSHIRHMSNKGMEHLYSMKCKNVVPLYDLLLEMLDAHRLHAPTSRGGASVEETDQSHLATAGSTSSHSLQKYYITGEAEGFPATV
Androgen receptor (Homo sapiens), sequence (P10275 whole entry, looked up): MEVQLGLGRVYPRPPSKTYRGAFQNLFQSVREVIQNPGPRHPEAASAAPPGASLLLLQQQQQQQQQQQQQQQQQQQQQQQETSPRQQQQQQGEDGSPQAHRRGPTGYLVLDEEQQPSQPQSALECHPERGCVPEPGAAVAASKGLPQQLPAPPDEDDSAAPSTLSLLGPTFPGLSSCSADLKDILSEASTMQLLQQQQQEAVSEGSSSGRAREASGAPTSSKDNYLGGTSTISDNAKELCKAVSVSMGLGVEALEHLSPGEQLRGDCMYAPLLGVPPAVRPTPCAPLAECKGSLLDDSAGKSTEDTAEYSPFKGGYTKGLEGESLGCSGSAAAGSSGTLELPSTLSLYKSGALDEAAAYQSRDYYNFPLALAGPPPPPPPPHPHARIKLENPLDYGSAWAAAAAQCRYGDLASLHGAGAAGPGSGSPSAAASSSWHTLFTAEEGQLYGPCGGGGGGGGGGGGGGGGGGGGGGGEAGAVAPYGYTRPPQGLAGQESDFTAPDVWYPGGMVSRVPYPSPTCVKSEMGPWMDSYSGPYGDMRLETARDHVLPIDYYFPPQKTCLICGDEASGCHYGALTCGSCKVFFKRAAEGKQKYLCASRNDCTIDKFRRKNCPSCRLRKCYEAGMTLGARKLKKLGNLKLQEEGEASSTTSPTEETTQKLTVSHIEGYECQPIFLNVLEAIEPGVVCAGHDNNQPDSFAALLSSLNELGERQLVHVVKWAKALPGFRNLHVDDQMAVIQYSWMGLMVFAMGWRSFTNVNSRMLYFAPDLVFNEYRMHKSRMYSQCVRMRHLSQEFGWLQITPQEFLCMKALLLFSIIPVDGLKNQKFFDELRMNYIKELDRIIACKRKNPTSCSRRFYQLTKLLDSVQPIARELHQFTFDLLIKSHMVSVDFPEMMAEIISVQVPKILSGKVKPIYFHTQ

On to `O=C(Nc1ccc([N+](=O)[O-])cc1)Nc1ccc([N+](=O)[O-])cc1` (tested in a mixture with another compound), for which the Potency entry in assay [1], in [2], in [3], in [4], in [5] and in [6] was “inactive” each time. Also, the Potency entry in assay [7], in assay [8], in assay [9], in assay [10], in assay [11] and in assay [12] was “inactive” in each case. Further, the Potency entry in assay [13] and in [15] was “inactive” in each case. Besides, in assay [14], the compound was classed as inactive.
In the case of `CC(C=O)c1ccccc1` (centres undefined), the Potency entry in [1], in assay [16], in [3], in [4], in assay [5] and in [6] was “inactive” each time. Besides, the Potency entry in [7], in [8], in [17], in assay [18], in [9] and in assay [10] was “inactive” in each case. Also, the Potency entry in [11], in assay [12], in [13], in [19] and in assay [15] was “inactive” throughout. For the same compound, the compound was called inactive in assay [14].
Consider `CSc1nnc(C(C)(C)C)c(=O)[nH]1`, for which the Potency entry in assay [1], in assay [16], in assay [3], in [4], in assay [5] and in assay [6] was “inactive” throughout. In addition, the Potency entry in [7], in [8], in assay [17], in assay [18], in assay [9] and in assay [11] was “inactive” each time. The Potency entry in assay [12], in assay [13], in assay [19] and in [15] was “inactive” throughout. In addition, the result in [14] was inactive.
Take `CC1=C(/C=C/C(C)=C/C=C/C(C)=C\C(=O)O)C(C)(C)CCC1`: the Potency result in assay [1], in [2], in [4], in assay [5], in assay [6] and in [7] was “inactive” throughout. Further, the Potency result in [8], in assay [9], in [10], in [11] and in assay [12] was “inactive” throughout.
Consider `CCCC(=O)c1cc(O)c(O)cc1O`, for which the Potency result in [1], in [2], in assay [3], in assay [4], in assay [5] and in [6] was “inactive” throughout. Further, the Potency result in [17], in assay [18], in [9], in assay [10] and in assay [13] was “inactive” in each case. For the same compound, the PLD induction in [20] is -3.64% [at 3.15 µM]. In addition, the Potency was 54.5 µM (active) in assay [11] and 27.3 µM (active) in [19].
Take `Cc1ccc(S(=O)(=O)C(I)I)cc1`: the Potency was 49 µM (active) in assay [1]; 11 µM (active) in assay [2]; 24.5 µM (active) in [3]; 43.6 µM (active) in assay [4]; 12.3 µM (active) in [5]; 77 µM (active) in assay [7]. The Potency in [8] was 48.6 µM (active); in assay [17], 15.4 µM (active); in assay [18] it was 13.7 µM (active); in assay [12] it was 7.7 µM (active); in [19], 1.22 µM (active). The Potency entry in [9], in assay [10] and in [13] was “inactive” throughout.
Turning to `C=COCCCC`, the Potency entry in assay [1], in [2], in assay [4], in assay [5], in assay [6] and in assay [7] was “inactive” in each case. Also, the Potency result in assay [8], in assay [17], in [18], in [9], in assay [10] and in assay [11] was “inactive” throughout. The Potency entry in assay [12], in assay [13], in assay [19] and in [15] was “inactive” in each case. In assay [14], the compound was called inactive.
Consider `CC(C)c1ccc2sc3ccccc3c(=O)c2c1`, for which the Potency entry in assay [1], in [2], in [4], in [5], in assay [6] and in [7] was “inactive” each time. Besides, the Potency entry in assay [8], in [18], in [12], in [19] and in [15] was “inactive” in each case. In addition, in assay [9], the Potency is 1.72 µM (active). For the same compound, the outcome in assay [14] was inactive.
